Source: PubChem BioAssay (several laboratories)
Mcl1-Noxa inh – disrupts binding of human Mcl-1 to Noxa peptide. Q07820. TR-FRET Mcl-1/Noxa peptide binding, 2 h. inhibition, % at 21.7 µM. 1.5% of 220,000 active. AID 1022;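 active = compounds that cut the protein-peptide binding signal by more than 50% relative to plate controls in a single-dose test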;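 also: His-tagged Mcl-1 with rhodamine Noxa BH3 peptide and terbium anti-His antibody; 0% = Mcl-1 plus Noxa peptide wells and 100% = peptide-only wells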
Target sequence (Q07820 whole entry, looked up): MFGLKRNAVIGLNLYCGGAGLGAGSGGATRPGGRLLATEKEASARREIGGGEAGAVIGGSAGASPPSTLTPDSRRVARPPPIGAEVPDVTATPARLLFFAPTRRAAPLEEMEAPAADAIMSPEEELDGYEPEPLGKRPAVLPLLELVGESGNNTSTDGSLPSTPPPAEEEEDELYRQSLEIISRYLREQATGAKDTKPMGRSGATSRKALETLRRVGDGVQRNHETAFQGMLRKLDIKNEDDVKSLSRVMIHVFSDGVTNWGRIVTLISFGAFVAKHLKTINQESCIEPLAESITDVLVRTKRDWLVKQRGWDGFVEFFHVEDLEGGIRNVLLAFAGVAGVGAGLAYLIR
14-3-3 Bad PPI – disrupts binding of bovine 14-3-3 zeta to phospho-Bad peptide. P63103. TR-FRET 14-3-3zeta/Dy647-pBad peptide displacement, 1 h. inhibition, % at 21.7 µM. 0.71% of 220,000 active;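 active = inhibition above about 70%, limit read from the data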;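 also: 0% = full 14-3-3 plus peptide FRET controls and 100% = background without 14-3-3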
Target sequence (P63103 whole entry, looked up): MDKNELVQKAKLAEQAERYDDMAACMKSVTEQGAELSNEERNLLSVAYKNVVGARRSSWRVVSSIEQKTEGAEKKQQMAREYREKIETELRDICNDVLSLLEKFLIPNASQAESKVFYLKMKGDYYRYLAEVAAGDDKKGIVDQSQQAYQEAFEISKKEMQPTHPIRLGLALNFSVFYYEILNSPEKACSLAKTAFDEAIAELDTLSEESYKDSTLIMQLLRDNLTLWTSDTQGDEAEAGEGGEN
Mcl1 Bid PPI – disrupts binding of human Mcl-1 to Bid peptide. inhibition, % at 21.7 µM. AID 1021. 0.97% of 220,000 active. TR-FRET Mcl-1/Bid-Dy647 peptide binding, 1536-well. Q07820;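 active = compounds that cut the binding signal by more than half at the single screening dose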;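 also: His-tagged Mcl-1 with europium anti-His antibody binding Bid BH3 peptide; 0% = Mcl-1 plus peptide wells and 100% = peptide-only wells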
MCL1-BIM inh – inhibitors of human MCL1 binding to BIM-BH3 peptide | Q07820 | GST-MCL1 / FITC-Bim-BH3 fluorescence polarization | inhibition, % at 10.9 µM | 0.68% of 320,000 active;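 active = inhibition above the mean inhibition of all tested compounds plus 3 SD, set per campaign, cut at about 40% in these data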;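 also: 0% = DMSO wells and 100% = unlabeled Bim-BH3 peptide control; higher means more loss of mP so more displacement of Bim peptide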
Mcl-1 Bim block – human Bim-Mcl-1 interaction inhibition; AID 1009; inhibition, % at 10 µM; 0.1% of 190,000 active; Bead-based flow cytometry, Bim peptide-Mcl-1 binding; Q07820; in the data active = inhibition above about 40%;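 also: 0% = no compound tracer wells and 100% = peptide blocker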
* = called active by the depositor; / = not tested or not shown; [ ] = another dose, or the depositor's remark. Sampled rows, rich in hits. Any-hit rate of the full collection: about 2.5%.

SMILES	Mcl1-Noxa inh	14-3-3 Bad PPI	Mcl1 Bid PPI	MCL1-BIM inh	Mcl-1 Bim block
COc1cc(/C=N/NC(=O)c2ccc(CSc3nc4ccccc4[nH]3)cc2)ccc1O	61.6*	-21.2	-45.6	-15.2	-1.0
CCc1ccc(CN2CCN(S(=O)(=O)Cc3ccccc3)CC2)cc1	8.6	78.6*	34.2	0.3	0.0
COc1cccc2cc(C(=O)Oc3ccc(NC(C)=O)cc3)c(=O)oc12	-0.7	14.2	94.3*	0.4	2.0
Cc1ccc(Cl)c(OCC(=O)NCC(c2cccs2)N2CCOCC2)c1 (stereo not given)	/	/	/	-1.9	/
CCOC(=O)N1CC=C2C(C#N)=C(N)C(C#N)(C#N)[C@H](c3ccc(OCC)c(OCC)c3)[C@H]2C1	14.9	6.3	-29.4	3.4	0.0
CC(=O)Nc1ccc(C(=O)CSc2nnnn2C)cc1	-2.1	8.6	-40.4	1.6	/
CCOC(=O)CC1C(=O)NCCN1C(=O)Nc1ccc(Cl)cc1 (stereo not given)	18.1	73.3*[fluorescence artefact?]	2.3	1.6	0.0
O=C1c2ccccc2C(=O)N1/N=C/c1ccc(O)c(O)c1O	100.0*	49.7	-92.9	/	/
O=C(COc1ccc(Cl)cc1Cl)NNC(=S)NCc1ccco1	-15.3	-9.5	-98.7	-12.1	1.0
COc1cccc(NC(=O)c2sc3ncn(CC(=O)N4CCN(c5ccccn5)CC4)c(=O)c3c2C)c1	/	/	/	5.3	/
CCN1C(=O)c2cccc3c(Cl)ccc(c23)C1=O	12.1	-10.4	-21.4	4.5	-4.0
O=C(N/N=C/c1ccc(-c2ccccc2[N+](=O)[O-])o1)c1cncc(Br)c1	20.6	-6.7	-16.6	18.8	30.0
CCCC(c1nnnn1CCOC)N1CCN(C(=O)c2ccco2)CC1 (stereo not given)	10.7	81.2*	-5.4	14.9	-4.0
COc1cc(/C=N/NC(=O)c2ccc(CN3C(=O)c4cccc5cccc3c45)cc2)cc(OC)c1O	75.5*	-1.6	-66.3	-1.2	/
Cc1c(C)c2cc(Cl)c(O)c(CN(C)C)c2oc1=O	10.3	-1.8	-26.6	10.6	0.0
O=S(=O)(Cc1ccc(Cl)cc1)N1CCN(Cc2ccccc2)CC1	-12.6	1.6	-5.0	9.1	-1.0
N#Cc1c(SCc2ccc(Cl)cc2)sc(C(=O)c2ccccc2)c1N	20.3	2.6	-21.4	-11.0	5.0
CCOC(=O)Cc1nnc(Nc2cccc(C)c2)c2ccccc12	-26.1	4.5	64.5*	-0.7	-5.0
CCc1nnc(NC(=O)CSc2ccc(-c3nc4ccc(C)cc4[nH]3)cn2)s1	57.8*	0.5	30.5	-4.9	-3.0
CCOC(=O)c1nnn(-c2nonc2N)c1CSc1ccccc1	6.1	-13.8	52.0*	4.3	-2.0
O=c1c2ccccc2c(C=Nc2cccc(O)c2)c(O)n1-c1ccc2c(c1)OCO2	50.2	22.9	60.2*	4.9	-4.0
Cc1nn(C)c(C)c1S(=O)(=O)N1CCC(C(=O)Nc2ccc3c(c2)OCCO3)CC1	17.6	-6.2	-26.0	-5.7	1.0
COc1cc(/C=N/NC(=O)C2C3CCCCC32C)cc(Br)c1O (stereo not given)	50.9*	-11.9	-13.1	1.8	-6.0
O=C(Nc1ccc2c(c1)OCCO2)NC1(C(F)(F)F)Oc2ccccc2O1	24.7	33.2	68.6*	7.0	-1.0
Cc1noc(C)c1S(=O)(=O)Nc1ccc(C(=O)NC2CCCCCC2)cc1	21.6	8.8	-11.7	8.0	-4.0
SMILES	Mcl1-Noxa inh	14-3-3 Bad PPI	Mcl1 Bid PPI	MCL1-BIM inh	Mcl-1 Bim block
COc1ccc(-c2ncccc2O)cc1	-7.9	-0.9	-32.8	7.2	-1.0
Cn1c(=O)n(-c2cccc(Cl)c2)c(=O)n1C	-10.7	5.7	-3.2	-0.8	0.0
CC(C)C(=O)NC(Nc1cccc([N+](=O)[O-])c1)C(Cl)(Cl)Cl (stereo not given)	4.5	1.8	-20.8	-2.2	-2.0
CC1CC(C)CN(CCCNC(=O)c2c(O)nc3ccccn3c2=O)C1 (stereo not given)	/	/	/	7.5	/
Cc1ccc2nc(/C(C#N)=C/c3ccc(-c4cccc([N+](=O)[O-])c4)o3)[nH]c2c1	79.9*	39.1	36.2	-123.2	0.0
O=C(Nc1ccc(Br)cc1)c1ccc(N2C(=O)C3CC=CCC3C2=O)cc1 (stereo not given)	58.5*	-0.3	-33.2	7.4	0.0
COc1cc(/C=N/N2C(=O)c3ccccc3C2=O)ccc1O	27.2	2.9	-34.2	6.5	0.0
CN1CCCC(C(=O)C(C#N)c2ccccc2)C1 (stereo not given)	4.0	-2.5	-17.3	-3.0	-2.0
COc1ccc2nc(NNC(=O)c3cc(=O)c4ccccc4o3)sc2c1	71.8*	-17.5	-47.5	12.4	5.0
CC(=O)Nc1ccc(S(=O)(=O)NCc2ccc(C(=O)NCc3ccc(Cl)cc3)cc2)cc1	-30.2	74.4*	18.3	-3.9	2.0
Cc1ccc2nc(/C(C#N)=C\c3cc(O)ccc3[N+](=O)[O-])[nH]c2c1	21.2	9.4	-36.9	5.1	0.0
O=C1CC(N2CCN(S(=O)(=O)c3ccccc3)CC2)C(=O)N1c1ccccc1 (stereo not given)	92.1*	3.3	-8.2	-4.5	/
Cc1cc(C)cc(NC(=O)CSc2nc3nc(C)cc(C)c3c(=O)[nH]2)c1	/	/	/	-0.4	/
COc1ccc(Nc2nc(-c3cccs3)cs2)c(OC)c1	29.0	77.6*	3.3	2.6	-1.0
O=C(C1CCCN(Cc2cccc(F)c2)C1)N1CCCCC1 (stereo not given)	5.0	86.2*	14.2	0.5	2.0
COc1ccccc1N1CCN(C2CCCN(C(=O)c3ccnc4ccc(C)cc34)C2)CC1 (stereo not given)	/	/	/	-6.1	/
O=C(COc1ccc2c(c1)CCC2)NCc1cccc(Cl)c1	8.4	-4.0	-2.5	-2.7	-1.0
COc1ccc(C(=O)NCc2nnc(SCC(=O)N3CCCCC3)o2)cc1OC	5.3	-18.7	83.2*	-2.9	0.0
CCNc1nc(NCc2ccccc2)nc(SCC(N)=O)n1	0.0	3.4	-26.4	4.2	-1.0
Cc1nc(SCc2c(F)cccc2Cl)n[nH]1	1.9	84.6*	-0.8	-1.3	0.0
CCOC(=O)c1snc(-c2ccc(F)cc2)c1N	-9.1	0.3	-17.7	4.4	66.0*
O=C(CN1C(=O)COc2ccccc21)c1ccc(Cl)cc1	-4.7	-7.6	-22.0	0.7	-91.0
CC(C)CC(=O)N1CCN(CC2CC=CCC2)CC1 (stereo not given)	38.4	76.8*	56.8*	2.5	0.0
CC(C)Nc1nnc(SCC(=O)Nc2ccc3c(c2)C(=O)c2ccccc2C3=O)s1	78.0*	-14.8	-16.9	13.9	3.0
COc1cccc(CN2CCN(C(=O)CC(C)C)CC2)c1	27.9	34.0	33.8	0.9	1.0
O=C(CCNC(=O)c1ccc([N+](=O)[O-])cc1)NCCC1=CCCCC1	/	/	/	-4.5	/
Cc1ccc2nc(N3C(=O)C(O)=C(C(=O)c4ccc(C)o4)C3c3ccco3)sc2c1 (stereo not given)	/	/	/	7.2	/
COc1cccc(NC(=O)c2ccc(N3C(=O)C4CC=CCC4C3=O)cc2)c1 (stereo not given)	/	/	/	5.3	/
Cc1[nH]n(-c2ccc(Br)cc2)c(=O)c1C=Nc1ccc(S(=O)(=O)Nc2nccs2)cc1	78.7*	3.0	-71.3	10.4	0.0
CCCCC1OC2(C)OC(=N)C1(C#N)C(C#N)(C#N)C2c1ccccc1 (stereo not given)	-7.2	-4.0	-44.7	11.3	-5.0
